According to the supplement of paper PMC10933113:

tested on: KeratinoSens (HaCaT ARE-luciferase) cells; experiment: Nrf2/ARE luciferase activation call in qHTS KeratinoSens assay (1 = active, 0 = inactive);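 active = curve rank above 3; inactive = curve rank 0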

Question: For `COC[C@H](c1ccc(C(F)(F)F)cc1)N1CCN(C2(C)CCN(C(=O)c3c(C)ncnc3C)CC2)C[C@H]1C.O=C(O)/C=C\C(=O)O`, which “Nrf2/ARE luciferase activation call” value is on record?
Answer: The value was “not active ARE inducer (skin sensitizer alert) (inactive)”.

Question: How did the “Nrf2/ARE luciferase activation call” value turn out when `O=C(O)/C=C/C(=O)O.c1ccc(C(O[C@H]2CCCN(CCc3ccc4c(c3)OCO4)C2)c2ccccc2)cc1` was run?
Answer: The value was “not active ARE inducer (skin sensitizer alert) (inactive)”.

Question: With `Nc1nc(N)nc(-c2cc(Cl)ccc2Cl)n1.O=C(O)/C=C\C(=O)O` as the compound, how does the “Nrf2/ARE luciferase activation call” value read?
Answer: Its value is “not active ARE inducer (skin sensitizer alert) (inactive)”.

Question: For `CCn1cc[n+](C)c1C.O=S(=O)([O-])C(F)(F)F`, which “Nrf2/ARE luciferase activation call” value is on record?
Answer: Its value is “not active ARE inducer (skin sensitizer alert) (inactive)”.

Question: `CC(=O)c1ccc2c(c1)N(CCCN(C)C)c1ccccc1S2.O=C(O)/C=C\C(=O)O` was tested. Which “Nrf2/ARE luciferase activation call” value did it give?
Answer: Its value is “not active ARE inducer (skin sensitizer alert) (inactive)”.

Question: Which “Nrf2/ARE luciferase activation call” value does the source give for `CCCC[N+]1(C)CCCC1.O=S(=O)([O-])C(F)(F)F` here?
Answer: Its value is “not active ARE inducer (skin sensitizer alert) (inactive)”.

Question: Which “Nrf2/ARE luciferase activation call” value does the source give for `O=C(O)/C=C\C(=O)O.O=C(O)/C=C\C(=O)O.c1cc(CN2CCCCC2)cc(OCCCNc2nc3ccccc3s2)c1` here?
Answer: The value was “not active ARE inducer (skin sensitizer alert) (inactive)”.

Question: `CN1CCC[C@@H]1CCO[C@](C)(c1ccccc1)c1ccc(Cl)cc1.O=C(O)/C=C/C(=O)O` was tested. Which “Nrf2/ARE luciferase activation call” value did it give?
Answer: Its value is “not active ARE inducer (skin sensitizer alert) (inactive)”.
